From PubChem BioAssay (NCI)
Where “and” joins values, the source holds several entries; their conditions need not be identical. Equal entries are not always repeated. About 79,000 compounds went through this panel and 15% of them were active in at least one assay; those are over-represented in the sample as a whole. Some structures have more than one record in an assay (separate samples or runs), and their calls can disagree. Calls of active or inactive are those of the source. Cut-off read from the data, not from the text of the source: active = growth inhibition above about 70%; inactive = the rest.

Experiments:
[1] = NCI Yeast Anticancer Drug Screen. Data for the rad52 strain (AID 147);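 note: 0% = growth of vehicle-treated control cultures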; conditions: S. cerevisiae rad52 mutant growth inhibition, stronger effect = higher value
Procedure, shortened: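 Screen used a yeast mutant impaired in DNA repair. After compound exposure, growth was measured. Values reflect inhibition compared with vehicle-treated cells.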

[2] = NCI Yeast Anticancer Drug Screen. Data for the wt1 strain (AID 149);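 note: 0% = growth of vehicle-treated wt1 cultures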; conditions: S. cerevisiae wt1 strain (SPY 50644) growth inhibition, stronger effect = higher value
Procedure, shortened: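 Measured: growth of wt1 yeast under compound versus vehicle treatment, reported as inhibition.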

[3] = NCI Yeast Anticancer Drug Screen. Data for the rad50EPP+ strain (AID 151);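 note: 0% = growth of vehicle-treated control cultures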; conditions: S. cerevisiae rad50 mutant strain, stronger effect = higher value
Procedure, shortened: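 Exposing the rad50EPP+ strain to each compound, growth was compared with vehicle-only cultures to give inhibition.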

[4] = NCI Yeast Anticancer Drug Screen. Data for the mgt1 strain (AID 153); conditions: S. cerevisiae mgt1 mutant growth inhibition, stronger effect = higher value
Procedure, shortened: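 Genetically defined yeast (mgt1) treated with compound; inhibition of growth expressed against vehicle-treated controls.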

[5] = NCI Yeast Anticancer Drug Screen. Data for the rad50 strain (AID 155);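 note: 0% = growth of vehicle-only cultures of the same strain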; conditions: S. cerevisiae rad50 strain growth inhibition, stronger effect = higher value
Procedure, shortened: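 Growth of the mutant yeast was measured after compound exposure and referenced to vehicle-treated cultures.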

[6] = NCI Yeast Anticancer Drug Screen. Data for the mec2-1 strain (AID 157); conditions: S. cerevisiae mec2-1 strain, stronger effect = higher value
Procedure, shortened: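 Readout is yeast growth inhibition, normalised to vehicle-treated controls, in the mec2-1 strain exposed to compound.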

[7] = NCI Yeast Anticancer Drug Screen. Data for the rad14 strain (AID 159);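 note: 0% = growth of vehicle-treated control cultures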; conditions: S. cerevisiae rad14 strain growth inhibition, stronger effect = higher value
Procedure, shortened: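 Here, inhibition of yeast growth was measured after compound exposure, using a strain with a genetic defect in DNA damage repair and vehicle-treated cultures as the reference.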

[8] = NCI Yeast Anticancer Drug Screen. Data for the sgs1 mgt1 strain (AID 161);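 note: 0% = growth of cultures given vehicle only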; conditions: S. cerevisiae sgs1 mgt1 strain, stronger effect = higher value
Procedure, shortened: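 Yeast cells carrying a defined DNA-repair defect were exposed to test compounds. Growth inhibition was measured relative to vehicle-treated controls.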

[9] = NCI Yeast Anticancer Drug Screen. Data for the CLN2oe strain (AID 163);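 note: 0% = growth of vehicle-only control cultures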; conditions: S. cerevisiae CLN2oe strain, stronger effect = higher value
Procedure, shortened: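 Values reflect how much compound exposure reduced yeast growth, referenced to vehicle-exposed cells. Assay organism is a strain with a defined genetic change affecting cell-cycle control.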

[10] = NCI Yeast Anticancer Drug Screen. Data for the cln2 rad14 strain (AID 165);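 note: 0% = growth equal to vehicle treated cultures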; conditions: S. cerevisiae cln2 rad14 strain, stronger effect = higher value
Procedure, shortened: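 Relative to vehicle controls, growth inhibition of compound-treated cln2 rad14 yeast was recorded.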

[11] = NCI Yeast Anticancer Drug Screen. Data for the bub3 strain (AID 167); conditions: S. cerevisiae bub3 mutant strain, stronger effect = higher value
Procedure, shortened: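 Whole-cell yeast assay. The mutant strain was incubated with compounds, and growth inhibition was determined by comparison with vehicle-treated cells.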

[12] = NCI Yeast Anticancer Drug Screen. Data for the wt2 strain (AID 169);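 note: 0% = growth of vehicle-treated yeast cultures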; conditions: S. cerevisiae wt2 strain growth inhibition, stronger effect = higher value
Procedure, shortened: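 Values express reduction in yeast growth under compound treatment, referenced to vehicle-treated cells.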

[13] = NCI Yeast Anticancer Drug Screen. Data for the sgs1 strain (AID 173);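 note: 0% = growth of vehicle-only control cultures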; conditions: S. cerevisiae sgs1 mutant, stronger effect = higher value
Procedure, shortened: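 Treat defined-mutant yeast with compound; measure growth; calculate inhibition relative to vehicle-treated cells.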

[14] = NCI Yeast Anticancer Drug Screen. Data for the mlh1 rad18 strain (AID 175); conditions: S. cerevisiae mlh1 rad18 strain growth inhibition, stronger effect = higher value
Procedure, shortened: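 Test agents were incubated with a yeast strain of defined genotype (DNA damage repair defect). Inhibition of growth was derived by comparison with vehicle-exposed cultures.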

[15] = NCI Yeast Anticancer Drug Screen. Data for the rad18 strain (AID 177); conditions: S. cerevisiae rad18 mutant growth inhibition, stronger effect = higher value
Procedure, shortened: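 A genetically defined yeast mutant impaired in DNA damage repair was treated with test compounds, then its growth was measured against cultures receiving vehicle alone.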

[16] = NCI Yeast Anticancer Drug Screen. Data for the mlh1 strain (AID 171);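 note: 0% = growth of vehicle-treated control cultures of the same strain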; conditions: S. cerevisiae mlh1 strain growth inhibition, stronger effect = higher value
Procedure, shortened: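 Steps: expose the defined-mutant yeast strain to compound; expose a parallel culture to vehicle; measure growth; express compound effect as inhibition relative to the vehicle culture.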

[17] = at 5.0 µM (retest, dose inferred, filed as 0.5)
[18] = at 50.0 µM (retest, dose inferred, filed as 5.0)

Measured: growth inhibition

CCCCCCC(O)CNCc1ccnc2ccc(OC)cc12 (stereo unspecified)
inactive: [1]; at 1.2 µM 5% | [1]; at 3.7 µM 12% | [1]; at 11.0 µM 22% | [1]; at 33.0 µM 35% | [1]; at 100.0 µM 52% | [2]; at 1.2 µM 2% | [2]; at 3.7 µM 9% | [2]; at 11.0 µM 4% | [2]; at 33.0 µM 8% | [2]; at 100.0 µM 18% | [3]; at 1.2 µM 1% | [3]; at 3.7 µM 2% | [3]; at 11.0 µM 4% | [3]; at 33.0 µM 0% | [3]; at 100.0 µM 2% | [4]; at 1.2 µM 1% | [4]; at 3.7 µM 4% | [4]; at 11.0 µM 17% | [4]; at 33.0 µM 38% | [4]; at 100.0 µM 51% | [5]; at 1.2 µM 5% | [5]; at 3.7 µM 13% | [5]; [17] 8% | [5]; at 11.0 µM 11% | [5]; at 33.0 µM 31% | [5]; [18] 51% | [5]; at 100.0 µM 54% | [6]; at 1.2 µM 4% | [6]; at 3.7 µM 13% | [6]; [17] 7% | [6]; at 11.0 µM 15% | [6]; at 33.0 µM 29% | [6]; [18] 43% | [6]; at 50.0 µM 53.4% | [6]; at 100.0 µM 46% | [7]; at 1.2 µM 13% | [7]; at 3.7 µM 32% | [7]; at 11.0 µM 33% | [7]; at 33.0 µM 33% | [7]; at 100.0 µM 49% | [8]; [17] 23% | [8]; [18] 61% | [9]; at 1.2 µM 9% | [9]; at 3.7 µM 12% | [9]; at 11.0 µM 39% | [9]; at 33.0 µM 49% | [9]; at 100.0 µM 56% | [10]; [17] 14% | [10]; [18] 43% | [11]; at 1.2 µM 1% | [11]; at 3.7 µM 8% | [11]; [17] 20% | [11]; at 11.0 µM 24% | [11]; at 33.0 µM 44% | [11]; [18] 63% | [11]; at 100.0 µM 63% | [12]; at 1.2 µM 4% | [12]; at 3.7 µM 8% | [12]; at 11.0 µM 9% | [12]; at 33.0 µM 14% | [12]; at 100.0 µM 28% | [13]; at 1.2 µM 6% | [13]; at 3.7 µM 12% | [13]; at 11.0 µM 18% | [13]; at 33.0 µM 29% | [13]; at 100.0 µM 56% | [14]; [17] 21% | [14]; [18] 61% | [14]; at 50.0 µM 52.2% | [15]; at 1.2 µM 7% | [15]; at 3.7 µM 12% | [15]; at 11.0 µM 8% | [15]; at 33.0 µM 19% | [15]; at 100.0 µM 30%
active: [5]; at 50.0 µM 76.8% | [8]; at 50.0 µM 83.5% | [10]; at 50.0 µM 72.2% | [11]; at 50.0 µM 83.7%

O=[N+]([O-])c1cc[n+]([O-])cc1
inactive: [1]; at 1.2 µM -3% | [1]; at 3.7 µM 2% | [1]; at 11.0 µM 4% | [1]; at 33.0 µM 32% | [2]; at 1.2 µM -6% | [2]; at 3.7 µM -6% | [2]; at 11.0 µM -10% | [2]; at 33.0 µM -14% | [3]; at 1.2 µM 1% | [3]; at 3.7 µM 11% | [3]; at 11.0 µM 12% | [3]; at 33.0 µM 48% | [4]; at 1.2 µM -1% | [4]; at 3.7 µM -4% | [4]; at 11.0 µM -3% | [4]; at 33.0 µM -16% | [5]; at 1.2 µM -6% | [5]; at 3.7 µM -6% | [5]; [17] -158% and 4% | [5]; at 11.0 µM -1% | [5]; at 33.0 µM 58% | [5]; [18] 66% and 60% | [6]; at 1.2 µM 4% | [6]; at 3.7 µM -2% | [6]; [17] -52% and 2% | [6]; at 11.0 µM 0% | [6]; at 33.0 µM -2% | [6]; [18] -19% and 38% | [6]; at 50.0 µM 52% and 57.5% | [7]; at 1.2 µM -2% | [7]; at 3.7 µM 1% | [7]; at 11.0 µM -1% | [7]; at 33.0 µM 19% | [8]; [17] -62% and -8% | [8]; [18] 40% and 54% | [9]; at 1.2 µM -3% | [9]; at 3.7 µM -4% | [9]; at 11.0 µM -2% | [9]; at 33.0 µM 5% | [10]; [17] -61% and -3% | [10]; [18] -19% and 19% | [10]; at 50.0 µM 50.1% and 7.4% | [11]; at 1.2 µM -12% | [11]; at 3.7 µM -8% | [11]; [17] -68% and 5% | [11]; at 11.0 µM 2% | [11]; at 33.0 µM 22% | [11]; [18] 13% and 33% | [11]; at 50.0 µM 9.95% and 68% | [16]; at 1.2 µM 3% | [16]; at 3.7 µM -6% | [16]; at 11.0 µM -3% | [16]; at 33.0 µM -3% | [13]; at 1.2 µM -2% | [13]; at 3.7 µM -3% | [13]; at 11.0 µM -8% | [13]; at 33.0 µM 33% | [14]; [17] -136% and 0% | [14]; [18] 33% and 53% | [15]; at 1.2 µM -2% | [15]; at 3.7 µM 0% | [15]; at 11.0 µM 3% | [15]; at 33.0 µM 16%
active: [1]; at 100.0 µM 98% | [2]; at 100.0 µM 99% | [3]; at 100.0 µM 98% | [4]; at 100.0 µM 99% | [5]; at 100.0 µM 99% | [6]; at 100.0 µM 99% | [7]; at 100.0 µM 99% | [9]; at 100.0 µM 98% | [11]; at 100.0 µM 99% | [16]; at 100.0 µM 99% | [13]; at 100.0 µM 99% | [15]; at 100.0 µM 98%
46.1% (inactive) and 83.2% (active): [5]; at 50.0 µM
26.7% (inactive) and 86.5% (active): [8]; at 50.0 µM
26.8% (inactive) and 87.5% (active): [14]; at 50.0 µM
